# PubChem BioAssay (NCI)
# Compounds without any hit were thinned out: in the full panel of roughly 83,000, 20% have a hit.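 Assay: single dose, 48 h. Readout: percent growth (0 = no net growth; negative = cell death). Active: <10.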 Unmarked numbers belong to inactive results. Active and inactive are the calls of the source.
# System: HL-60(TB) leukemia
# Test: NCI-60 one-dose screen, 48 h (100 = growth as untreated, 0 = no growth, -100 = all killed)
# Settings: 10 µM unless noted
row,SMILES,growth
1,CC(=O)c1ccc(-n2cc(CN3CCN(c4cc5c(cc4F)c(=O)c(C(=O)O)cn5C4CC4)CC3)nn2)cc1,99%
2,COCCOc1cc2ncnc(N3CCN(c4ncc(S(=O)(=O)N5CCCCC5)cn4)CC3)c2cc1OCCOC,100%
3,ClC1C2CC(c3ccccc32)C1Cl (centres undefined),131%
4,CCC(=O)c1cc([N+](=O)[O-])c(Br)s1,34%
5,CCOC(=O)c1ccc(-c2ccc3cc(OC)ccc3c2)nc1C,91.2%
6,COc1ccc(-c2nc3c(c(C)nn3-c3ccc(F)cc3)c(=O)[nH]2)cc1,70%
7,Cn1c(COC(=O)NCCN2CCOCC2)nc2c(N3CCOCC3)nc(-c3ccccc3)nc21,-52.8% (active)
8,COc1cc2c(O)n(CCCN3CCOCC3)c3c4cnc5cccc(c(=O)c3c2cc1OC)c54,42.8%
9,CN(C)CCOC(=O)Nc1ccc(Cc2ccc(NC(=O)OCCN(C)C)cc2)cc1,52.8% [100 µM]
10,N#Cc1ccc(NC(=O)Nc2nc3ccc(OC(F)(F)F)cc3s2)cc1,-47% (active)
11,COc1ccc(/C(C#N)=C/c2cc(OC)c(OC)c(OC)c2)cc1,14.8%
12,NCCNc1nc(-c2ccccc2)nc2nc(-c3ccccc3)oc12,97.9%
13,COC(=O)[C@]12CC[C@@H](C)[C@H](C)[C@@H]1C1=CC[C@@H]3[C@@]4(C)C(c5ncon5)=C[C@@](C)(CO)C4=CC[C@@]3(C)[C@]1(C)CC2,-33.9% (active)
14,O=c1c2cc(Cl)ccc2oc2ccc(OCCCCCN3CCCCCC3)cc12,54.2%
